Results published in PubChem BioAssay.
Values without a mark were called inactive. Active and inactive are the calls of the source.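 How the source made its calls: active means compound raises insulin release from rat beta cells at 5 mM glucose, no numeric limit stated; inactive means the rest.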

test: stimulators of insulin release from INS-1E, primary screen, cell-based, 5 mM glucose, NPC library (AID 1117329); settings: rat INS-1E insulin secretion, at 10 µM, hits give high values; further: reference of the scale not given here

Question: Which insulin secretion stimulation does the source give for `CCOC(=O)C1=C(C)NC(C)=C(C(=O)OC)C1c1cccc(Cl)c1Cl` (stereo not drawn) here?
Answer: 3.1%

Question: With `O=C(NCCN1CCOCC1)c1ccc(Cl)cc1` as the molecule, how does the insulin secretion stimulation read?
Answer: -2.6%

Question: Which insulin secretion stimulation does the source give for `CCOc1cc(CC(=O)N[C@@H](CC(C)C)c2ccccc2N2CCCCC2)ccc1C(=O)O` here?
Answer: 43.9% (active)

Question: With `COCCCC/C(=N\OCCN)c1ccc(C(F)(F)F)cc1` as the molecule, how does the insulin secretion stimulation read?
Answer: 1.6%

Question: Which insulin secretion stimulation does the source give for `COc1ccccc1N1CCN(CC(O)COc2cccc3ccccc23)CC1` (stereo not drawn) here?
Answer: 0.4%

Question: With `CC(C)NCC(O)COc1ccc(CCOCC2CC2)cc1` (stereo not drawn) as the molecule, how does the insulin secretion stimulation read?
Answer: -1.4%

Question: Which insulin secretion stimulation does the source give for `COc1cc2nc(N3CCN(C(=O)C4CCCO4)CC3)nc(N)c2cc1OC` (stereo not drawn) here?
Answer: 0.35%

Question: For `c1cnc(N2CCN(Cc3ccc4c(c3)OCO4)CC2)nc1`, which insulin secretion stimulation is on record?
Answer: 1%

Question: With `CCOC(=O)c1ncn2c1CN(C)C(=O)c1cc(F)ccc1-2` as the molecule, how does the insulin secretion stimulation read?
Answer: 1.6%

Question: With `CC(C)NCC(O)COc1ccc(COCCOC(C)C)cc1` (stereo not drawn) as the molecule, how does the insulin secretion stimulation read?
Answer: 1.2%

Question: Which insulin secretion stimulation does the source give for `CN1CCC(=C2c3ccccc3C=Cc3ccccc32)CC1` here?
Answer: 0.2%

Question: With `Cc1ncc([N+](=O)[O-])n1CC(O)CCl` (stereo not drawn) as the molecule, how does the insulin secretion stimulation read?
Answer: -1.6%

Question: With `CCc1oc2ccccc2c1C(=O)c1cc(Br)c(O)c(Br)c1` as the molecule, how does the insulin secretion stimulation read?
Answer: 4.6%

Question: With `O=C(CCNNC(=O)c1ccncc1)NCc1ccccc1` as the molecule, how does the insulin secretion stimulation read?
Answer: -2.7%

Question: Which insulin secretion stimulation does the source give for `Oc1ccc(C2CNCCc3c2cc(O)c(O)c3Cl)cc1` (stereo not drawn) here?
Answer: 5.4%

Question: For `O=C1CC2(CCCC2)CC(=O)N1CCCCN1CCN(c2ncccn2)CC1`, which insulin secretion stimulation is on record?
Answer: -0.8%

Question: For `Cc1cccc(C)c1OCC(C)N` (stereo not drawn), which insulin secretion stimulation is on record?
Answer: 4.3%

Question: For `CN1CCC(=C2c3ccccc3CC(=O)c3sccc32)CC1`, which insulin secretion stimulation is on record?
Answer: 3.05%

Question: Which insulin secretion stimulation does the source give for `CCC1=C(C)CN(C(=O)NCCc2ccc(S(=O)(=O)NC(=O)NC3CCC(C)CC3)cc2)C1=O` (stereo not drawn) here?
Answer: 29.4% (active)

Question: Which insulin secretion stimulation does the source give for `Nc1nc2c(ncn2CCC(CO)CO)c(=O)[nH]1` here?
Answer: -2.4%

Question: With `Cn1nnc2c(C(N)=O)ncn2c1=O` as the molecule, how does the insulin secretion stimulation read?
Answer: 6.3%

Question: Which insulin secretion stimulation does the source give for `Nc1ccc(O)c(C(=O)O)c1` here?
Answer: -1.5%

Question: Which insulin secretion stimulation does the source give for `CC1CCN(CCCC(=O)c2ccc(F)cc2)CC1` here?
Answer: 8.9%

Question: For `COC(=O)C1=C(C)NC(C)=C(C(=O)OC(C)C)C1c1cccc2nonc12` (stereo not drawn), which insulin secretion stimulation is on record?
Answer: -0.7%

Question: With `OCCOCCN1CCN(C2=Nc3ccccc3Sc3ccccc32)CC1` as the molecule, how does the insulin secretion stimulation read?
Answer: 2.8%

Question: For `Nc1nc(N)nc(-c2cc(Cl)ccc2Cl)n1`, which insulin secretion stimulation is on record?
Answer: 2%

Question: With `CCc1c2c(nc3ccc(OC(=O)N4CCC(N5CCCCC5)CC4)cc13)-c1cc3c(c(=O)n1C2)COC(=O)[C@]3(O)CC` as the molecule, how does the insulin secretion stimulation read?
Answer: -1.1%

Question: Which insulin secretion stimulation does the source give for `COc1ccc(C2CNC(=O)C2)cc1OC1CCCC1` (stereo not drawn) here?
Answer: 0.8%

Question: For `CN1CCCCC1CCN1c2ccccc2Sc2ccc(S(C)=O)cc21` (stereo not drawn), which insulin secretion stimulation is on record?
Answer: 15.2%

Question: For `O=C(O)/C=C/c1ccc(Cn2ccnc2)cc1`, which insulin secretion stimulation is on record?
Answer: 1.9%

Question: With `COc1ccc2nc(S(=O)Cc3ncc(C)c(OC)c3C)[nH]c2c1` (stereo not drawn) as the molecule, how does the insulin secretion stimulation read?
Answer: 0.4%

Question: With `CCN1CCCC1CNC(=O)c1cc(S(=O)(=O)CC)c(N)cc1OC` (stereo not drawn) as the molecule, how does the insulin secretion stimulation read?
Answer: 0%

Question: Which insulin secretion stimulation does the source give for `CCOC(=O)OC(C)OC1=C(C(=O)Nc2ccccn2)N(C)S(=O)(=O)c2ccccc21` (stereo not drawn) here?
Answer: 0.55%

Question: With `O=C(NCCO[N+](=O)[O-])c1cccnc1` as the molecule, how does the insulin secretion stimulation read?
Answer: 1.2%

Question: With `CC[N+](C)(CC)CCOC(=O)C(O)(c1ccccc1)C1CCCCC1` (stereo not drawn) as the molecule, how does the insulin secretion stimulation read?
Answer: -1.5%

Question: For `CNS(=O)(=O)Cc1ccc2[nH]cc(CCN(C)C)c2c1`, which insulin secretion stimulation is on record?
Answer: 0.3%

Question: With `CCc1nn(CCCN2CCN(c3cccc(Cl)c3)CC2)c(=O)n1CCOc1ccccc1` as the molecule, how does the insulin secretion stimulation read?
Answer: -1.1%

Question: Which insulin secretion stimulation does the source give for `OCc1cc(C(O)CNCCCCCCOCCCCc2ccccc2)ccc1O` (stereo not drawn) here?
Answer: 0.4%
